Test results as given in PubChem BioAssay (Tox21).
Records with an inconclusive call do not appear. A number with no mark means an inactive call. Calls follow the shape of the full dose curve.

test: qHTS assay to identify small molecule agonists or antagonists of the thyroid stimulating hormone receptor (TSHR) signaling pathway - wild type cell line counter screen (AID 1259384); details: HEK293 wild type, cAMP HTRF counter-screen, hits give high values; series mostly up to 92.4 µM; cAMP activity change: at the top concentration
Text: U.S. Tox21 Program National Center for Advancing Translational Sciences [NCATS] NIH Chemical Genomics Center [NCGC] U.S. Environmental Protection Agency [EPA] National Institutes of Environmental Health Sciences [NIEHS] National Toxicology Program [NTP] U.S. Food and Drug Administration [FDA] Tox21 Assay Overview: TSHR is the receptor for thyrotropin (thyroid stimulating hormone or TSH), a member of the glycoprotein hormone family. TSH is released by the anterior pituitary gland and is the main regulator of thyroid gland growth and development. Upon binding circulating thyrotropin, a G-protein signal cascade activates adenylyl cyclase and […] cAMP concentration is increased. cAMP is a key second messenger involved extensively in cellular signal transduction pathways associated with the majority of G-protein coupled receptors (GPCRs). The activation of these GPCRs by neurotransmitters, lipids, nucleotides, peptides and hormones results in the activation or the inhibition of plasma membrane-bound adenylate cyclase through heterotrimeric G-proteins. A cell-based TSHR-Hek293 assay can be used to identify TSHR agonists. To eliminate the false positive compounds identified from screening a cell-based TSHR-Hek293 cell line, cAMP assay in a wild type Hek293 cells was used as a counter screening.
Tox21 Assay Protocol Summary: Hek293 cells (wild type) were dispensed at 800 cells/4 uL/well in 1536-well white plates using a Multidrop dispenser. After the assay plates were incubated at a 37 C/5% CO2 incubator for 18 hrs, 23 nL of compounds dissolved in DMSO, positive controls or DMSO only was transferred to the assay plate by a pin tool, followed by 1 ul medium containing Ro20-1724. After 30 min of incubation at room temperature, 2.5 ul/well of cAMP-d2 and 2.5 ul/well of anti-cAMP-cryptate were added respectively into the assay plates using a Flying Reagent Dispenser. The plates were incubated at room temperature for 1 hr. The fluorescence intensity in the plates was measured using an Envision plate reader. Each test compound was measured at 15 concentrations and in triplicates.
% is scaled to controls: 0 for no effect and ±100 for the full control effect.

| Structure (SMILES) | cAMP activity change |
| --- | --- |
| C=CCn1c(=O)n([C@@H]2O[C@H](CO)[C@@H](O)[C@H]2O)c2nc(N)[nH]c(=O)c21 | -8.63% [at 42.5 µM] |
| CC(C)(C)CC(C)(C)N | 2.52% |
| CN(C)CCOC(c1ccc(Cl)cc1)c1ccccn1 (stereo not given) | -1.76% [at 42.5 µM] |
| N#CCN(CC#N)CCN(CC#N)CC#N | -3.34% |
| NS(=O)(=O)c1cc(C2(O)NC(=O)c3ccccc32)ccc1Cl (stereo not given) | 0.0802% [at 42.5 µM] |
| Nc1nc(F)nc2c1ncn2[C@@H]1O[C@H](CO)[C@@H](O)[C@@H]1O | -4.85% [at 42.5 µM] |
| O=C(CCOCCOCCOCCOCCC(=O)Nc1c(I)cc(I)c(C(=O)O)c1I)Nc1c(I)cc(I)c(C(=O)O)c1I | 0.0072% [at 42.5 µM] |
| C[N+](C)(C)CC[N+]1(C)Cc2c(Cl)c(Cl)c(Cl)c(Cl)c2C1 | 3.25% [at 42.5 µM] |
| CCn1c(=O)c2c(nc(/C=C/c3ccc(OC)c(OC)c3)n2C)n(CC)c1=O | -2.97% [at 42.5 µM] |
| CCN1CCCC(OC(=O)C(c2ccccc2)c2ccccc2)C1 (stereo not given) | -10.6% [at 42.5 µM] |
| COC(=O)[C@H]1[C@H]2C[C@@H]3c4[nH]c5cc(OC)ccc5c4CCN3C[C@H]2C[C@@H](OC(=O)COc2ccc(OC)cc2)[C@@H]1OC | 5.97% [at 42.5 µM] |
| CCCCCCCCCCCCI | -7.7% |
| CCCC(C)C(=O)O (stereo not given) | -2.17% |
| Cn1cnc2c(=O)[nH]c(N)nc21 | 0.0284% |
| CCCC(C)CO (stereo not given) | -0.958% |
| OCC(O)[C@@H](O)[C@H](O)[C@H](O)CO[C@H]1O[C@H](CO)[C@@H](O)[C@H](O)[C@H]1O (stereo not given in full) | -3.21% |
| CCCCCCC(CCCCCCCCCCC(=O)OCC(COC(C)=O)OC(C)=O)OC(C)=O (stereo not given) | -2.57% [at 42.5 µM] |
| CCCCCCOC(=O)CC(CC(=O)OCCCCCC)(OC(=O)CCC)C(=O)OCCCCCC | 1.25% |
| CC12CCC(CC1=O)C2(C)C (stereo not given) | 0.188% |
| C=C(C)C(=O)NCCC[N+](C)(C)C | 0.336% |

| Structure (SMILES) | cAMP activity change |
| --- | --- |
| CCC(C)(C)C1CCC(OC)CC1 (stereo not given) | 3.07% |
| Cc1ccccc1Br | 2.07% |
| NC(=S)Nc1cccc2ccccc12 | 4.82% [at 8.39 µM] |
| CCCc1ccc(N)cc1 | 3.61% |
| Nc1ncnc2c1ncn2Cc1c(F)cccc1Cl | 4.89% [at 42.5 µM] |
| COc1cccc(OC)c1 | 1.86% |
| NC(=O)c1ncn([C@@H]2O[C@H](CO)[C@@H](O)[C@H]2O)c1O | 0.716% [at 42.5 µM] |
| CC/C=C\C#N | 10.1% |
| CCCCCCCCCCCCCCCCCC(=O)OCCCCCCCCCCCCCC(C)C | -0.0805% |
| CCN(CC)C(=O)c1ccc(O)c(OC)c1 | 4.85% [at 42.5 µM] |
| COc1cccc(Br)c1 | -3.82% |
| CC(C)CCCCCCN | 9.91% |
| Oc1ccc2c(c1)OC[C@@H](N1CCC(O)(c3ccc(F)cc3)CC1)[C@H]2O | -0.856% [at 42.5 µM] |
| CCCCCCOC(=O)c1ccccc1O | 3.26% |
| C=C(C)C1CC=C(C)C(O)C1 (stereo not given) | 2.88% |
| COC(C(=O)O)c1ccccc1 (stereo not given) | 0.44% |
| FC(F)(F)C(F)(F)C(F)(F)C(F)(F)C(F)(F)C(F)(F)C(F)(F)C(F)(F)C(F)(F)C(F)(F)F | 1.74% [at 8.39 µM] |
| CC(C)COC(=O)C(C)C | -1.38% |
| C=CC(=O)OCCCCCC | -2.93% |
| Cc1c(F)cc2c(=O)c(C(=O)O)cn3c2c1CCC3C (stereo not given) | -0.0234% [at 42.5 µM] |
